Laboratory results published in PubChem BioAssay (Tox21).
Results filed as inconclusive are left out. Entries that show only a call come without a potency. Activity calls are given as the source filed them. Calls come from the whole dose curve; as a rule, active = well fitted activation curve with a large enough effect in the signal ratio in the repeat runs (not every such curve was filed as active); inconclusive = weak or mixed curves, or effect the other way; inactive = no such curve, though single readings can be large or run the other way; the % refers to the signal ratio.

Target: Peroxisome proliferator-activated receptor gamma (Homo sapiens) (UniProt P37231)
Sequence (P37231 whole entry, looked up): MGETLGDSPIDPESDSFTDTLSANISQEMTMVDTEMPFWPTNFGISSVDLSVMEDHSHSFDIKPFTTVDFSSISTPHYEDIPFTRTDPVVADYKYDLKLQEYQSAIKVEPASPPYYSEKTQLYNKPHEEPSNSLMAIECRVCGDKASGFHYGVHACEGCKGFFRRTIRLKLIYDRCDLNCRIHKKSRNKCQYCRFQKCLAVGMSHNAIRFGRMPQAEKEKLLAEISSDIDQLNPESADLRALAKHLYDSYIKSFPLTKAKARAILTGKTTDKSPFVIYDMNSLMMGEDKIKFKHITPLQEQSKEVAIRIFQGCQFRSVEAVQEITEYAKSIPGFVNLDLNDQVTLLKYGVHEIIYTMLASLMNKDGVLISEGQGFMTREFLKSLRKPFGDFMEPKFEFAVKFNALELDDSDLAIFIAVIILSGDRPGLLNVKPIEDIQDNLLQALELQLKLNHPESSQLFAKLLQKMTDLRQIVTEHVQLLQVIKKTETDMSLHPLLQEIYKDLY
Assay: qHTS assay to identify small molecule agonists of the peroxisome proliferator-activated receptor gamma (PPARg) signaling pathway (AID 743094)
Conditions: HEK293H PPARg-UAS-bla, beta-lactamase FRET ratio, 17 h; series mostly up to 57 µM
Source text: U.S. Tox21 Program National Center for Advancing Translational Sciences [NCATS] NIH Chemical Genomics Center [NCGC] U.S. Environmental Protection Agency [EPA] National Institutes of Environmental Health Sciences [NIEHS] National Toxicology Program [NTP] U.S. Food and Drug Administration [FDA] Tox21 Assay Overview: The peroxisome proliferator-activated receptors (PPARs) are lipid-activated transcription factors of the nuclear receptor superfamily with three distinct subtypes namely PPAR alpha, PPAR delta (also called PPAR beta) and PPAR gamma (PPARg). All these subtypes heterodimerize with Retinoid X receptor (RXR) and these heterodimers regulate transcription of various genes. PPAR-gamma receptor (glitazone receptor) is involved in the regulation of glucose and lipid metabolism. To identify the compounds that activate PPAR-gamma signaling, GeneBLAzer PPAR gamma UAS-bla HEK293H cell line (Invitrogen, Carlsbad, CA, USA) containing a beta-lactamase reporter gene under control of the control of an upstream activator sequence (UAS) stably integrated into HEK293H cells was used to screen Tox21 compound library.
Tox21 Assay Protocol Summary: PPARg-bla cells were dispensed at 3000 cells/6uL/well in 1536-well black wall/clear bottom plates using a Multidrop Combi (Thermo Fisher Scientific, Waltham, MA) dispenser. After the assay plates were incubated at 37C and 5% CO2 for 5 h, 23 nL of compounds dissolved in DMSO, positive controls or DMSO only was transferred to the assay plate by a Pintool station (Kalypsys, San Diego, CA). The assay plates were incubated at 37C for 17 h. After 1 uL of LiveBLAzerTM B/G FRET substrate was added using a Bioraptr Flying Reagent Dispenser (FRD) workstation (Beckman Coulter, Indianapolis, IN, USA), the plates were incubated at room temperature for 1 h, and fluorescence intensity was measured by an Envision plate reader (PerkinElmer, Shelton, CT).
Potency is the fitted concentration of half-maximal effect.

| Compound | Potency |
| --- | --- |
| CCCCCCCC/C=C\CCCCCCCC(=O)N(C)CC(=O)O | 6.92 µM (active) |
| O=C(O)c1cccc(Cl)n1 | inactive |
| COc1cc(C(=O)NS(=O)(=O)c2ccccc2C)ccc1Cc1cn(C)c2ccc(NC(=O)OC3CCCC3)cc12 | 0.169 µM (active) |
| S=P(N1CC1)(N1CC1)N1CC1 | inactive |
| O=C1Nc2ccc(Cl)cc2[C@@](C#CC2CC2)(C(F)(F)F)O1 | inactive |
| O=C(O)CCCCCCC(=O)O | inactive |
| Nc1ncnc2c1ncn2[C@@H]1O[C@H](COP(=O)(O)O)[C@@H](O)[C@H]1O | inactive |
| Cc1cc(Nc2ccc(O)cc2)ccc1N | inactive |
| COc1ccc2sc(C(=O)Nc3nnn[nH]3)c(OC(C)C)c2c1 | 5.47 µM (active) |
| O=Nc1ccc(NO)cc1 | inactive |
| Clc1ccc(C(c2ccccc2Cl)C(Cl)Cl)cc1 (stereo not given) | inactive |
| N[C@@H](CSSC[C@H](N)C(=O)O)C(=O)O | inactive |
| Oc1c(Br)cc(Br)c2cccnc12 | inactive |
| Cc1occc1SSc1ccoc1C | inactive |
| CCCCN(CCCC)CCC(O)c1cc2c(Cl)cc(Cl)cc2c2cc(C(F)(F)F)ccc12 (stereo not given) | inactive |
| CC(O)C#CC(C)O (stereo not given) | 54.4 µM (active) |
| CCCCNc1c(C(=O)OCC)c(C)nc2c1cnn2CC | inactive |
| Cn1cnc2ncnc(N)c21 | inactive |
| C(=C/c1ccccc1)/c1ccccc1 | inactive |
| CO[C@H]1C=CO[C@@]2(C)Oc3c(C)c(O)c4c(O)c(cc(O)c4c3C2=O)NC(=O)/C(C)=C\C=C/[C@H](C)[C@H](O)[C@@H](C)[C@@H](O)[C@@H](C)[C@H](OC(C)=O)[C@@H]1C | inactive |

| Compound | Potency |
| --- | --- |
| O=C(c1ccccc1)c1cc(Cl)ccc1O | inactive |
| CC(=O)Oc1ccc(C2(c3ccc(OC(C)=O)cc3)Oc3ccccc3NC2=O)cc1 | inactive |
| O=C(Nc1ccc(Cl)cc1)Nc1ccc(Cl)c(C(F)(F)F)c1 | inactive |
| O=C(O)Cc1ccc(OCCNC[C@H](O)c2ccccc2)cc1 | inactive |
| O=C1OC(OC(=O)c2cccnc2Nc2cccc(C(F)(F)F)c2)c2ccccc21 (stereo not given) | inactive |
| Cc1cccc(Br)c1 | inactive |
| CCCCCCOc1cc(C)c(O)c(C)c1C | inactive |
| CCCN(CCc1cccs1)[C@H]1CCc2c(O)cccc2C1 | inactive |
| CNC(=S)NN | inactive |
| COC(=O)CC#N | inactive |
| C[C@]12CC[C@H]3C(=CCc4cc(O)ccc43)[C@@H]1CCC2=O | inactive |
| [O]=[Zr] | inactive |
| Clc1ccc(C(Cn2ccnc2)OCc2c(Cl)cccc2Cl)c(Cl)c1 (stereo not given) | inactive |
| CC(C)c1cccc(C(C)C)c1N1C(=O)c2ccc(O)cc2C1=O | inactive |
| CCCCOc1ccc(C(=O)CCN2CCCCC2)cc1 | inactive |
| CCCCCCCC/C=C\CCCCCCCC(=O)NCc1ccc(O)c(OC)c1 | inactive |
| Cc1cn[nH]c1 | inactive |
| CCOC(=O)COc1ccc(C)cc1 | inactive |
| C[C@@H]1CC[C@H]2C(C)(C)[C@H]3C[C@@]12CC[C@@]3(C)O | inactive |
| O=Cc1ccc(F)cc1 | inactive |
